Results from PubChem BioAssay AID624330 (Southern Research Specialized Biocontainment Screening …, 2012).
The campaign covered roughly 340,000 compounds. About 2,100 (0.62%) were called active.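 The calls were made as follows: active = first-screen hits whose inhibition reached a set limit at any dose in the follow-up dose series; inconclusive = inhibition above the set first-screen limit but never retested; inactive = the rest.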 Not all results are given here. Entries with a potency or affinity are not part of this list.

Target: Rac GTPase-activating protein 1 (Homo sapiens) (UniProt Q9H0H5)
Sequence (Q9H0H5 whole entry, looked up): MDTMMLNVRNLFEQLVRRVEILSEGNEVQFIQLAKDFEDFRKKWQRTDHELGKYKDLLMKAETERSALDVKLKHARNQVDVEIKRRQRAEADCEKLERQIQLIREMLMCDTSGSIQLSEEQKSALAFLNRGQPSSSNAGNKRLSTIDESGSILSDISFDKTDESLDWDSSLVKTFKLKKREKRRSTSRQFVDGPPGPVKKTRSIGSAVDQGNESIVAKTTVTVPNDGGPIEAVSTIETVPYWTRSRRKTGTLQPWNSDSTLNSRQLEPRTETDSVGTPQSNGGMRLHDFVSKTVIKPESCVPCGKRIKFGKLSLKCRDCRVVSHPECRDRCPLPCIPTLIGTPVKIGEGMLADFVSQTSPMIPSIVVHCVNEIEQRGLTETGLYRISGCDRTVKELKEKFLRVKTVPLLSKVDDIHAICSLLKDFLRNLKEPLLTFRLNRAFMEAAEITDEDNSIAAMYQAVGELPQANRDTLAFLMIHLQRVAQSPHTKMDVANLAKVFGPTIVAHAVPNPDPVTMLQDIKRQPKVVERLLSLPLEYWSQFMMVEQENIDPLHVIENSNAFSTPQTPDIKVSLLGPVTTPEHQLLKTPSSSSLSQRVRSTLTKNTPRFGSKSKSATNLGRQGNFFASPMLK
Assay: MgcRacGAP GTPase-activating activity inhibitors, confirmation, biochemical, ADP Hunter fluorescence, primary and confirmatory (AID 624330);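 also: fluorescence reports GDP produced by GAP-driven GTP hydrolysis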
Settings: MgcRacGAP-stimulated Rac1 GTP hydrolysis, at 30 µM, hits give high values, GST-tagged Rac1 F28L mutant substrate

inhibition, inactive:
COc1cc(C(=O)NC(c2ccccc2)c2ccccc2)cc(OC)c1C 2.28%, COc1cc(NC(c2ccccc2)c2ccccc2)cc(OC)c1OC 11%, O=C(OCC(=O)N1CCN(S(=O)(=O)c2ccc(Cl)cc2)CC1)c1cccc(OC(F)F)c1 5.16%, O=C(c1ccc(O)c(Br)c1)c1cc(Br)ccc1O 4.27%, O=C(CCNC(=O)c1ccco1)Nc1ccccc1OC(F)F 5.22%, CCCC1=Nc2cc(C(=O)NCCCN3CCOCC3)ccc2Sc2ccccc21 10.2%, CC(Nc1ccc(Cl)cc1)c1cc(Cl)ccc1O (stereo not given) 7.06%, CCOc1ccc(NC(C)c2cc(Cl)ccc2O)cc1 (stereo not given) 15.5%, COC(=O)c1ccc(Nc2nc(-c3ccncc3)nc3ccccc23)cc1 4.52%, CCN1CCN(C(=O)C2CCN(C(=O)c3cc4sccc4n3CC)CC2)CC1 9.89%, CN1CCC(N2CCN(c3cccc(C(F)(F)F)c3)CC2)CC1 5.09%, FC(F)(F)c1cccc(CN2CCCCCC2)c1 26.2%, O=C(C1CCC1)N1CCN(c2cccc(C(F)(F)F)c2)CC1 0.34%, O=C(N/N=C/c1ccccc1O)c1cccc(C(F)(F)F)c1 -1.42%, Oc1ccc(N=Nc2cccc(C(F)(F)F)c2)cc1C=Nc1ccc(N2CCOCC2)cc1 9.72%, FC(F)(F)c1cccc(N2Cc3ccccc3C2)c1 11.1%, O=C(C1=C(O)C(=O)N(CCN2CCOCC2)C1c1ccccn1)c1cccs1 (stereo not given) 8.66%, COc1cc2c(cc1NC(=O)c1ccc(C)c([N+](=O)[O-])c1)oc1ccccc12 8.23%, CN(C)S(=O)(=O)c1ccc(C(=O)Nc2cccc(C(=O)O)c2)cc1 -1.04%, CCN(CC(=O)N1CCCCC1)S(=O)(=O)c1ccccc1 5.64%, CCOC(=O)C1CCN(C(=O)c2cccc(S(=O)(=O)N3CCc4ccccc43)c2)CC1 3.11%, CCCCNC(=O)C(CC)Sc1nc2sc(C(=O)OC)c(C)c2c(=O)n1N (stereo not given) 9.24%, CCCCOC(=O)c1nc(Cl)c(Cl)c(N)c1Cl -9.26%, O=C1C=C(Nc2cccc(O)c2)CC(c2ccco2)C1 (stereo not given) 9.63%, O=C1C=C(Nc2ccc(Cl)cc2)CC(c2ccco2)C1 (stereo not given) 5.91%, Oc1[nH]c2ccccc2c1N=Nc1ccc(F)cc1 4.29%, O=C(O)c1ccc(N=Nc2c(O)[nH]c3ccccc23)cc1 5.98%, CCN1CCN(S(=O)(=O)c2ccc(S(=O)(=O)NCC3CCCO3)cc2)CC1 (stereo not given) 1.86%, CCN1CCN(C(=O)NC2CCCCC2)CC1 30.1%, Cc1ccc[n+](CC(=O)c2ccc(Br)cc2)c1C -7.12%, Nc1ccccc1C=C1Cc2ccccc2C1=O 3.76%, CC(C)c1ccc(OCC(=O)NCc2ccco2)cc1 6.29%, O=C(NCc1ccco1)c1ccc(COc2ccc(Cl)cc2)cc1 -1.23%, Cc1noc(C)c1S(=O)(=O)Nc1ccc2c(c1)C(=O)N([C@H](C)CO)C[C@@H](C)[C@@H](CN(C)Cc1ccc3c(c1)OCO3)O2 1.37%, CC(=O)Nc1ccc(S(=O)(=O)N2CCC(N3CCCC3)CC2)cc1 18.2%, Cc1ncc([N+](=O)[O-])n1Cc1cccc2ccccc12 5.41%, CCCNC(=O)NC(=O)COC(=O)CNS(=O)(=O)/C=C/c1ccccc1 6.44%, O=c1c2ccccc2sn1-c1ccc(S(=O)(=O)N2CCCC2)cc1 21.2%, Cc1ccc(Cn2c(=O)sc3ccccc3c2=O)cc1 5.22%, COc1ccc(-n2c(=O)c3ccccc3c3ccccc3c2=O)cc1 11.5%, O=c1sc2ccccc2c(=O)n1Cc1ccccc1F 7.23%, O=C(O)c1cn(-c2ccc(F)cc2)c(=O)c2ccccc12 8.79%, O=C(c1sc2ccccc2c1Cl)N1CCN(c2ccc(F)cc2)CC1 3.37%, Cn1sc2ccccc2c1=O 18%, COc1ccc(Cn2c(=O)sc3ccccc3c2=O)cc1 3.77%, COc1ccc(NC(=O)COC(C)=O)cc1Cl 3.23%, CCOc1ccc(S(=O)(=O)NCCC(=O)NCC(c2cccs2)N(C)C)cc1 (stereo not given) 8.66%, C#CCNc1cc(C)nc2ncnn12 1.75%, CC(C)CNC(=S)N(CCO)Cc1cc2cc3c(cc2[nH]c1=O)OCO3 14.8%, CC(=C1SC(=S)NC1=O)c1ccccc1 -4.42%, O=C(/C=N/NC(=O)c1ccc(Cl)cc1Cl)c1ccccc1 15%, COc1ccccc1-n1c(SCC(=O)NC2CCCCC2)nc2c(c1=O)SCC2 12.8%, COc1ccc(C(=O)Nc2ccccc2NC(=O)c2ccco2)cc1OC 11%, C/C(=C\C(=O)c1ccc(F)cc1)Nc1ccc(N2CCOCC2)cc1 15.3%, O=C(NCCNC(=O)Nc1ccc(Cl)cc1)Nc1ccc(Cl)cc1 0.54%, CCCCNC(=S)Nc1ccc(Cl)cc1 8.23%, CCOc1ccccc1CNC(=O)C1CCN(c2nn3c(=O)cc(C)nc3s2)CC1 10.9%, O=[N+]([O-])c1ccc(-n2nnnc2CN2CCOCC2)cc1 8.87%, COc1ccc2c(c1)c1ccccc1n2C -2.65%, C/C(=N\O)c1ccc2c3ccccc3n(C)c2c1 11%, Cc1cc(N2CCOCC2)nc(SCc2c(Cl)cccc2Cl)n1 8.06%, O=C(O)C1CCN(Cc2ccccn2)CC1 4.54%, Clc1ccc(CN2CCC(Cc3ccccc3)CC2)cc1 14.2%, O=c1ccn([C@H]2C[C@H](O)[C@@H](CO)O2)c(=O)[nH]1 1.01%, CN(CC(=O)NCC(=O)Nc1ccc(F)cc1)C1CCS(=O)(=O)C1 (stereo not given) 3.81%
